Source: PubChem
PPARg SRC-2 ag = PPARgamma-driven SRC-2 recruitment agonism; 200,000 tested, 0.34% active; P37231; activation, % at 8 µM; PPARgamma LBD-SRC-2 recruitment, biochemical
Target sequence (P37231 whole entry, looked up, the tested form may be a part): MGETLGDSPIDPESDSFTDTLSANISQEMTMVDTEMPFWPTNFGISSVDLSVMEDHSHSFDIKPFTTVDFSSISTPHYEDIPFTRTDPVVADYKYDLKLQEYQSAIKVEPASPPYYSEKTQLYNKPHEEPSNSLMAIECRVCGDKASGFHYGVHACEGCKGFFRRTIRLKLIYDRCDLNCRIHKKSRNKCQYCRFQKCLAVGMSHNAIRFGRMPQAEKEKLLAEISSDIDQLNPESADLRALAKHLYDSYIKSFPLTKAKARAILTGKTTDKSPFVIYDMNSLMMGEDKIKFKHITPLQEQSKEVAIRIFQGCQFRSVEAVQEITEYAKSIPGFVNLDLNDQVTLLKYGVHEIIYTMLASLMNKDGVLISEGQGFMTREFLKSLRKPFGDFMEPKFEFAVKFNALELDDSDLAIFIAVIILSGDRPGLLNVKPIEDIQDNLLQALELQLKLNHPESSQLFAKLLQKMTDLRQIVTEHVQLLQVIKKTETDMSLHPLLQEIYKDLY
SRC3 TRFRET art = TR-FRET artefact, counter-screen to PPARgamma/SRC-3 agonist assay. PPARgamma/SRC-3 format; stronger effect = higher value. TR-FRET ratio at 8 µM. 99,000 tested, 0.39% active; in the data active = TR-FRET ratio above about 2000
PPARg SRC-1 ag = PPARgamma-driven SRC-1 recruitment agonism. 200,000 tested, 0.41% active. activation, % at 8 µM. AID 631. PPARgamma-SRC-1 coactivator recruitment biochemical assay. P37231; in the data active = activation above about 19%
PPARg SRC3 recr = agonists of human PPARgamma SRC-3 coactivator recruitment; biochemical PPARgamma/SRC-3 coactivator recruitment assay; activation, % at 8 µM; 200,000 tested, 0.26% active; in the data active = activation above about 23%
SRC1 TRFRET art = TR-FRET artefact, counter-screen to PPARgamma/SRC-1 agonist assay | TR-FRET detection artefact counter-screen, emission ratio; stronger effect = higher value | 99,000 tested, 0.34% active | TR-FRET ratio at 8 µM; in the data active = TR-FRET ratio above about 2300
TR-FRET SRC-2 ct = TR-FRET artefact, counter-screen to PPARgamma/SRC-2 agonist assay | stronger effect = higher value | TR-FRET ratio at 8 µM | 200,000 tested, 0.4% active; in the data active = TR-FRET ratio above about 2000
PPARg SRC2 ag = human PPARgamma SRC-2 recruitment agonism, confirmation; activation, % at 8 µM; biochemical SRC-2 recruitment by PPARgamma; 790 tested, 52% active; AID 1297; shares compounds with PPARg SRC3 recr
PPARg SRC1 ag = confirmation of agonists of SRC-1 recruitment by human PPARgamma; shares compounds with PPARg SRC3 recr; AID 1300; activation, % at 8 µM; 790 tested, 43% active; PPARgamma–SRC-1 coactivator recruitment biochemical assay; in the data active = activation above about 20%
PPARg SRC3 conf = confirmation of agonists of SRC-3 recruitment by human PPARgamma | shares compounds with PPARg SRC3 recr | biochemical PPARgamma-SRC-3 coactivator recruitment, agonist mode | activation, % at 8 µM | 790 tested, 29% active | AID 1301; in the data active = activation above about 24%
Hits are given with their value; i = inactive; nt = no result given. A selection: hits, their analogues and other compounds. The true share with any hit is near 0.9%. Rule as the data show it, unless noted: active = activation above about 22%; inactive = the rest.

SMILES	PPARg SRC-2 ag	SRC3 TRFRET art	PPARg SRC-1 ag	PPARg SRC3 recr	SRC1 TRFRET art	TR-FRET SRC-2 ct	PPARg SRC2 ag	PPARg SRC1 ag	PPARg SRC3 conf
CN(C)c1ccc(NC(=O)Oc2ccccc2)cc1	58.4	nt	i	91.4	nt	2246	i	i	i
Cc1nnc(NC(=O)c2sc3ccccc3c2Cl)s1	i	nt	i	i	nt	i	nt	nt	nt
Cc1ccc2nc(N3CCN(S(=O)(=O)c4ccc(C)c(Cl)c4)CC3)c(C#N)cc2c1	i	nt	22	29	nt	i	i	i	i
Cn1c(=O)cc(SCC(=O)N2CCOCC2)c2ccc(Cl)cc21	62.1	nt	61.1	82.6	nt	2895	28.6	i	i
CNC(=O)C(=O)NCCCN1CCOCC1	i	i	i	i	i	i	nt	nt	nt
CCOc1ccc(CNc2ccc(N3CCCC3)cc2)cc1	29	nt	i	i	nt	i	i	i	i
CC(=O)Sc1nc(-c2ccccc2)[nH]c1S(=O)(=O)c1ccc(C)cc1	i	i	22	37	i	i	i	21	i
Cc1nc2ccc3nc(NC(=O)c4ccc5c(c4)OCCO5)sc3c2s1	i	nt	117	157	nt	2067	92	71	58
O=C(CCCCCn1c(=S)[nH]c2cc3c(cc2c1=O)OCO3)N1CCN(Cc2ccccc2)CC1	i	nt	i	i	nt	i	nt	nt	nt
CN1CCc2nc(NC(=O)COc3ccc(C#N)cc3)sc2C1	i	i	i	i	i	i	nt	nt	nt
O=Nc1c(O)[nH]c2ccc(F)cc12	i	i	i	i	i	i	nt	nt	nt
CCOC(=O)Cc1csc(NC(=O)c2sc3nc4c(C)cc(C)cc4cc3c2N)n1	i	nt	i	27	nt	i	i	i	i
CS(=O)(=O)Nc1ccccc1C(=O)NCc1ccco1	i	nt	i	26	nt	i	i	i	i
Nc1ccccc1-c1n[nH]c(=S)s1	54	3076	54	43	3590	3141	40	31	25
CCOC(=O)c1sc(C)c2c1NC1(CCCCC1)NC2=O	i	nt	i	i	nt	i	nt	nt	nt
O=C(CN(C(=O)CSc1nc2ccccc2o1)c1cccc(F)c1)NC1CCCCC1	i	nt	i	i	nt	i	nt	nt	nt
O=C(Nc1ccc(C(=O)N2CCOCC2)cc1)c1cccc([N+](=O)[O-])c1	i	i	i	i	i	i	nt	nt	nt
Cn1cnnc1Sc1cc(N2CCN(S(=O)(=O)c3ccc4ccccc4c3)CC2)ccc1[N+](=O)[O-]	i	i	i	i	i	i	nt	nt	nt
CC(C)c1nnc(NC(=O)C2CCN(S(=O)(=O)c3ccc(-n4cnnn4)cc3)CC2)s1	i	i	i	i	i	i	nt	nt	nt
CCCc1cc(=O)[nH]c(SCC(=O)N(C)Cc2ccccc2)n1	i	nt	i	i	nt	i	nt	nt	nt
CC(C)Sc1nc2sc3c(c2c2nnc(SCC(=O)NCc4ccco4)n12)CCCC3	i	nt	19.3	i	nt	i	i	i	i
O=C(c1ccccc1)c1sc(N2CCCCCC2)nc1-c1ccccc1	i	nt	19	i	nt	i	i	i	i
Oc1cc2c(cc1O)C1c3ccc(O)c(O)c3OCC1(O)C2 (stereo unspecified)	i	i	27	i	i	i	i	i	i
Cc1ccc(C(C)NC(=O)/C(C#N)=C\c2c(C)[nH]c3ccccc23)cc1 (stereo unspecified)	i	nt	19	i	nt	i	i	i	i
CCCC(=O)Nc1ccc(Cc2ccc(NC(=O)CCC)c(C(=O)O)c2)cc1C(=O)O	i	i	i	i	i	i	nt	nt	nt
SMILES	PPARg SRC-2 ag	SRC3 TRFRET art	PPARg SRC-1 ag	PPARg SRC3 recr	SRC1 TRFRET art	TR-FRET SRC-2 ct	PPARg SRC2 ag	PPARg SRC1 ag	PPARg SRC3 conf
CN(Cc1ccccc1)C(=O)CSc1cc(=O)n(C)c2ccccc12	i	2514	46	31	3203	2656	32	22	24
Cc1ccc(-c2csc3nc[nH]c(=S)c23)cc1C	i	i	i	i	i	i	nt	nt	nt
CCN(CC)C(=O)CSc1nc2cc3c(cc2c(=O)n1CCCCCC(=O)NCc1ccc(OC)cc1)OCO3	i	i	i	i	i	i	nt	nt	nt
CC(C)c1ccc(NC(=O)c2ccc(NS(C)(=O)=O)cc2)cc1	i	i	i	i	i	i	nt	nt	nt
CC(NC(=O)CNC(=S)N(Cc1cccs1)C1CCCC1)c1ccccc1 (stereo unspecified)	i	i	i	i	i	i	nt	nt	nt
CN1CCC/C1=C1/C(=O)N(c2ccccc2)N=C1NC(=O)Nc1cccc(Cl)c1	i	i	i	i	i	i	nt	nt	nt
S=C(Nc1ccc2nsnc2c1)N1CCCCC1	22	i	i	i	i	i	i	i	i
CN(CCOc1ccc(-c2ccn(S(=O)(=O)c3cccc4ccccc34)n2)cc1)c1ccccn1	i	nt	i	i	nt	i	nt	nt	nt
CCOC(=O)CSc1cc(=O)n(CC)c2ccccc12	36	nt	28	32	nt	2136	27	i	i
Cc1cc2c(N=O)c(NO)ccc2[nH]1	i	nt	i	30	nt	i	i	i	i
CC(C)(C)c1ccc(OC(=O)c2ccc(-n3cncn3)nc2)cc1	i	i	i	i	i	i	nt	nt	nt
O=C(NCC1OCCCN1S(=O)(=O)c1cc(F)ccc1F)C(=O)NC1CCCCC1 (stereo unspecified)	i	i	i	i	i	i	nt	nt	nt
COc1ccc(-n2c(-c3ccco3)n[nH]c2=S)cc1	i	nt	21.7	i	nt	i	i	i	i
Cc1ccc(N=Cc2sc(O)c3ccccc23)c(C)c1	i	nt	i	i	nt	i	nt	nt	nt
Cc1cccc(CSc2nc(N)c(C#N)c(-c3cccs3)c2C#N)c1	22.8	nt	i	i	nt	i	i	i	i
CC1CN(Cc2nnc(-c3ccccc3)o2)CC(C)O1 (stereo unspecified)	i	i	i	i	i	i	nt	nt	nt
CNC(=S)N1N=C(c2ccc(Br)cc2)CC1c1ccc(N(C)C)cc1 (stereo unspecified)	i	4796	27	29	4829	3604	41	29	26
O=C(c1cc(COc2ccc(F)cc2Cl)on1)N1CCC(OCc2cccnc2)CC1	i	i	i	i	i	i	nt	nt	nt
Cc1ccc2oc(=O)cc(CN3CCC(C)CC3)c2c1	23	nt	i	i	nt	i	nt	nt	nt
Fc1ccc(Br)cc1C1C=C(c2ccc(Br)s2)Nc2ncnn21 (stereo unspecified)	51	3060	46	32	3232	2711	54	35	39
COC(=O)c1c(O)cc(C(C)(C)C)n(-c2ccc(F)cc2)c1=O	i	i	i	i	i	i	nt	nt	nt
O=C1NN(c2ccccc2)C(=O)/C1=C/c1ccc(Sc2cccc3ccccc23)o1	39	2511	30	i	2739	2448	25	i	i
CC(=O)N1CCc2ccc(S(=O)(=O)N3CCN(C)CC3)cc21	i	i	i	i	i	i	nt	nt	nt
O=C(CSc1ncnc2c1oc1ccccc12)c1cccs1	30	nt	52	69	nt	2091	38	25	i
